M1 antagonist = blocks the rat M1 muscarinic receptor response to acetylcholine | P08482 | CHO-M1 cells, Fluo-4 calcium, ACh EC80 antagonist mode; active compounds read low | B-score at 10 µM | 3.4% of 64,000 active;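 active means calcium fluorescence response, raw or row-and-column corrected B-score, differing from the plate sample mean either way at a set confidence level, mostly lower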
Target sequence (P08482 whole entry, looked up): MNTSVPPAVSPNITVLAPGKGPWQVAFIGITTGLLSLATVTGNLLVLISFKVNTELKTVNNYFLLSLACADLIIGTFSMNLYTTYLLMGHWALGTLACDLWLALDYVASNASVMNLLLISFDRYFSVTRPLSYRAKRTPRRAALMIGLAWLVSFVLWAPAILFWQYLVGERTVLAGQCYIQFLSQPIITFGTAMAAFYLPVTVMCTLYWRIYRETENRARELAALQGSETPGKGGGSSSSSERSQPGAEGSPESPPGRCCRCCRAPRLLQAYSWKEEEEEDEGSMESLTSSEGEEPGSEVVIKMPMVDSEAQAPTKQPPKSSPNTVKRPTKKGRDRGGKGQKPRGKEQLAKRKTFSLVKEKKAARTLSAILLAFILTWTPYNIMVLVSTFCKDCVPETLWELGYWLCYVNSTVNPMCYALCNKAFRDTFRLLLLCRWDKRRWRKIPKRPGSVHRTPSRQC
A340 absorber = absorbance at 340 nm | compound absorbance at 340 nm, fold over control | fold change at 10 µM | 65,000 tested, under 10 active;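 active means at 10 µM dose, initial 340 nm absorbance at least 2 fold that of control wells; inactive means change under 2 fold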;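 further: initial absorbance extrapolated from kinetic A340 decline of NADH oxidation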
Htt clearance = compounds clearing mutant huntingtin protein; HeLa Exon1htt(103Q)mCFP, aggregate imaging; zero = plate's median compound well; inhibition, % at 1.5 µM; 0.42% of 47,000 active; AID 853;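 active means inhibition of aggregate fluorescence above about 70%, also judged a hit by eye on the cell image, limit read from the data, passing the limit was not always enough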;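 further: cells exposed to compound for three days before fixation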
Autofluor 339 = intrinsic fluorescence of library compounds, ex339/em460 – biochemical, MLSMR library, data from DPM-DC assay, artefact control, profiling panel; compound autofluorescence, ex339/em460 nm, NADH buffer; active compounds read high; 1 = no-compound wells, NADH background; fluorescence fold increase at 10 µM; 5.5% of 65,000 active; AID 709;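 active means at 10 µM, mean starting fluorescence two-fold or more over control wells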;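 further: signal is the first read of a kinetic run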
M1 agonist = M1 muscarinic receptor agonism. 3% of 64,000 active. CHO-M1 cells, Fluo-4 calcium fluorescence, agonist mode; active compounds read high. AID 626. B-score at 10 µM;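 active means fluorescence rise, raw or as B-score row- and column-corrected plate score, outside the 99.7% band of its plate's samples, either direction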
NADH coupling = inhibition of NAD/NADH coupling enzymes, library profiling | coupled PK/LDH NADH assays, four targets | IC50, µM (series often up to 10 µM) | 0.02% of 65,000 active | AID 774;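 active means single-dose screening hits from any of four coupled enzyme assays that gave an IC50 when retested across doses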;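 further: the DPM-DC format reads NADH fluorescence rather than 340 nm absorbance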
Large screens that a line does not name were inactive. The list is not random: actives were taken first. Their share in the collection is about 9.3%.

CCCSc1nnc2nc3c(nn12)c1ccccc1n3C	none
CCCCc1cc(=O)oc2cc(C)cc(OC(C)C(=O)O)c12 (configuration not stated)	Autofluor 339 3
Cc1ccc(S(=O)(=O)c2c(N)n(NC(=O)C3CC3)c3nc4ccccc4nc23)cc1	Autofluor 339 3.8
COc1ccc(-c2cn3cc(Cl)ccc3n2)cc1OC	Autofluor 339 4.8 (no result: Htt clearance)
COCCNC(=O)c1cc2c(-c3ccccc3F)nn(C)c2s1	Autofluor 339 2.03 (no result: Htt clearance)
COC(=O)c1cc(-c2c(C)oc3cc(O)ccc3c2=O)c(C)o1	Autofluor 339 2.4 (no result: Htt clearance)
Cc1ccc(-c2cc(C(=O)N3CCOCC3)c3ccccc3n2)cc1	Autofluor 339 2.1
CN(C)c1ccc(-c2noc(-c3ccccc3O)n2)cc1	Autofluor 339 5.3
COc1ccc(C)cc1S(=O)(=O)N(CC(=O)N1CCCC1)c1ccccc1	none
Cc1ccc(S(=O)(=O)NCC(c2ccccc2)N2CCN(CCC#N)CC2)cc1 (configuration not stated)	none
Cc1nn(-c2ccccc2)c2sc(-c3n[nH]c(=S)o3)cc12	Autofluor 339 3.9 (no result: M1 antagonist, Htt clearance, M1 agonist)
Cc1ccc(-c2c(C#N)c(N)nc3c2CCCCCC3)o1	Autofluor 339 2.2 (no result: Htt clearance)
COc1ccccc1NC(=O)c1c(NC(=O)c2ccco2)sc2c1CCC2	Autofluor 339 2.31
CCOCCOC(=O)c1ccc(-n2cncn2)nc1	none (no result: M1 antagonist, A340 absorber, Autofluor 339, M1 agonist, NADH coupling)
CCOc1ccc(-n2cc(C(=O)Nc3cccc(C)n3)c3cc(OC)c(OC)cc3c2=O)cc1	M1 agonist 7.58 (no result: Htt clearance)
CC(=O)c1ccc(N2CCN(C(=O)c3cc4c(=O)n(C)c5ccccc5c4n3C)CC2)cc1	none (no result: Htt clearance)
CCCCn1nc(NC(=O)c2cccs2)c2cc3ccccc3nc21	Autofluor 339 2.2
CCN1CCN(C(c2ccc(OC)cc2)C(O)C(=O)c2c[nH]c3ccccc23)CC1 (configuration not stated)	none (no result: M1 antagonist, A340 absorber, Autofluor 339, M1 agonist, NADH coupling)
COC(=O)c1c(C(=O)OC)c2cc(C)ccn2c1Cl	Autofluor 339 3.4 (no result: M1 antagonist, M1 agonist)
Cc1ccc(Nc2c3c(nc4ncnn24)CCC3)cc1	none (no result: Htt clearance)
C=CCOC(=O)C1=C(C)NC(=O)NC1c1cn(-c2ccccc2)nc1-c1cccs1 (configuration not stated)	none
CCOC(=O)c1cc(-c2cc3ccccc3o2)nc2c1c(=O)[nH]c(=O)n2CCOC	Autofluor 339 5.14 (no result: Htt clearance)
Cc1nc(Nc2ccncc2)c2oc3ccccc3c2n1	M1 antagonist -2.9, M1 agonist 22.1 (no result: A340 absorber, Htt clearance, Autofluor 339, NADH coupling)
Cc1ccc(S(=O)(=O)NCCn2c(C)cc3ccccc32)cc1	none (no result: Htt clearance)
Cc1ccc(CCNc2ccccc2C)cn1	none (no result: M1 antagonist, A340 absorber, Autofluor 339, M1 agonist, NADH coupling)
COc1ccc(-c2nc(C#N)c(NCCc3ccccc3)o2)cc1	Autofluor 339 3.6
Cc1cc(N2CCOCC2)nc2ccc(NC(=O)C3CCC(C)CC3)cc12 (configuration not stated)	Autofluor 339 2.3 (no result: Htt clearance)
CCC(C)C(=O)Nc1nnc(-c2cccs2)s1 (configuration not stated)	Autofluor 339 2.64
CCc1cc2c(=O)c(Oc3ccccc3F)c(C)oc2c(CN(C)C)c1O	Autofluor 339 2.2
CCc1ccc2[nH]c(=O)c(CN(Cc3ccccc3OC)Cc3nnnn3Cc3ccco3)cc2c1	none (no result: M1 antagonist, Htt clearance, M1 agonist)
CCn1nnc(NC(=O)c2cccnc2)n1	M1 antagonist 0.77 (no result: Htt clearance)
CCOC(=O)c1ccc(NC(=O)CN2C(=O)CSC2=O)cc1	none
Cc1ccc2[nH]c(=O)c(C(c3nnnn3CCc3ccccc3)N3CCOCC3)cc2c1 (configuration not stated)	none (no result: Htt clearance)
CCOC(=O)c1[nH]c2ccc(OC)cc2c1C	none
CCOC(=O)N1CCN(C(=O)CS(=O)(=O)c2cn(Cc3cccc(F)c3)c3ccccc23)CC1	none (no result: Htt clearance)
Cc1ccc(S(=O)(=O)c2c(N)n(CC3CCOC3)c3nc4ccccc4nc23)cc1 (configuration not stated)	Autofluor 339 2.1 (no result: Htt clearance)
CC(C(N)=O)N1C(=O)c2cccc3cccc1c23 (configuration not stated)	none (no result: M1 antagonist, A340 absorber, Autofluor 339, M1 agonist, NADH coupling)
CN(C)Cc1cc(CCNC(=O)c2ccc(Cl)cc2)ccc1O	none (no result: M1 antagonist, M1 agonist)
CCN=C1SC(CC(=O)Nc2ccccc2OCC)C(=O)N1CC (configuration not stated)	none (no result: Htt clearance)
CCC(C)NCC(=O)Nc1ccc(-c2nc3cc(NC(=O)CNC(C)CC)ccc3o2)cc1 (configuration not stated)	Autofluor 339 3.7 (no result: Htt clearance)
CC(C)(C)OC(=O)NCCCCCc1nnc(SCC(=O)Nc2cccc(Cl)c2)o1	none (no result: Htt clearance)
COC(=O)C(C)Sc1snnc1-c1ccccc1 (configuration not stated)	none (no result: M1 antagonist, A340 absorber, Autofluor 339, M1 agonist, NADH coupling)
CCOc1cc(C2C(C(=O)c3ccc(C)o3)=C(O)C(=O)N2CCc2ccccc2)ccc1O (configuration not stated)	none (no result: Htt clearance)
CCOC(=O)c1[nH]c2ccc(OC)cc2c1NC(=O)CN1CCSCC1	Autofluor 339 3.9
Cc1nc2sc(C(c3ccccc3)N3CCN(C)CC3)c(O)n2n1 (configuration not stated)	none (no result: Htt clearance)
CCOc1ccc2[nH]c(=O)c(CN(Cc3ccccc3)C(=O)N3CCCC3)cc2c1	Autofluor 339 2.15 (no result: Htt clearance)
CC1CCN(CCNC(=O)c2ccc3c(=O)n(CCc4ccccc4)c(=O)[nH]c3c2)CC1	M1 agonist -1.99 (no result: Htt clearance)
Cc1nnc(C)c2c(C)n(C(C)c3ccccc3)c(C)c12 (configuration not stated)	Autofluor 339 2.11
CC(=O)c1c(C(C)=O)c(C)n(-c2ccc(N)c(C)c2)c1C	none (no result: M1 antagonist, A340 absorber, Autofluor 339, M1 agonist, NADH coupling)
CC1(C)N=C(/C=N/O)CN1O	none
Fc1cc(Br)ccc1Nc1nc2ccccc2n2nnnc12	none (no result: Htt clearance)
Cc1ccc(O)c(CC(C)C)n1	Autofluor 339 2
O=C(c1cnccn1)N1CCN(C/C=C/c2ccccc2)CC1	none
O=S(=O)(c1ccccc1)N1CCN(c2ncnc3sc(-c4ccccc4)cc23)CC1	Autofluor 339 5.2
COc1ccc(NC(=O)CN2CCN(C3c4ccccc4-c4ccccc43)CC2)cc1	none (no result: M1 antagonist, A340 absorber, Autofluor 339, M1 agonist, NADH coupling)
Cc1cccn2c(N)c(-c3ccccc3)nc12	Autofluor 339 2.1 (no result: Htt clearance)
NC(=O)CSc1nnc(-c2ccc(S(=O)(=O)N3CCOCC3)cc2)n1Cc1ccccc1	M1 antagonist 2.3
CCCCCCNC(=O)C(C#N)c1nc2ccccc2nc1N1CCCC1 (configuration not stated)	M1 antagonist 1.1
COC(=O)c1ccc2c(c1)NC(=O)C(N1CCCC1)S2 (configuration not stated)	none
CCCCCC(=O)N1CCCC(c2nc(-c3ccc(OC)cc3)no2)C1 (configuration not stated)	none (no result: M1 antagonist, A340 absorber, Autofluor 339, M1 agonist, NADH coupling)
CCOc1cc(S(=O)(=O)NCc2ccco2)c(OCC)cc1-n1cnnn1	Autofluor 339 3.2
COC(=O)[C@H](C)NC(=O)Nc1ccc(S(N)(=O)=O)cc1	M1 antagonist 1.6
Cc1[nH]nc2c1C1(CCC3(CC1)OCCO3)C(C#N)=C(N)O2	none
COC(=O)CCn1nnc(-c2cccs2)n1	M1 antagonist 1.67
CCOC(=O)c1cnc(SC)nc1Sc1ccccc1	none (no result: M1 antagonist, A340 absorber, Autofluor 339, M1 agonist, NADH coupling)
COc1ccc2nc(NC(=O)c3cccc(OCc4c(C)noc4C)c3)sc2c1	Autofluor 339 4 (no result: Htt clearance)
OC(CN1CCOCC1)CN(c1ccccc1)c1ccccc1 (configuration not stated)	none
Cc1ccc2[nH]c(=O)c3cc(C(=O)N4CCN(C(=O)c5ccco5)CC4)sc3c2c1	Autofluor 339 2 (no result: Htt clearance)
c1nc(NCCN2CCOCC2)c2sc3nc(N4CCOCC4)c4c(c3c2n1)CCC4	Autofluor 339 2.29 (no result: Htt clearance)
O=C(NCc1ccc2c(c1)OCO2)c1cc2ccccc2oc1=O	none (no result: M1 antagonist, A340 absorber, Autofluor 339, M1 agonist, NADH coupling)
CC(C)(O)c1cn(-c2nonc2N)nn1	none (no result: Htt clearance)

Screens from PubChem BioAssay.
